Results from PubChem BioAssay (Tox21).
“And” between values parts separate entries of the source, which are not always exact repeats. Equal entries are not always repeated. Results filed as inconclusive are left out. A structure can be active in one record and inactive in another. The source made the active and inactive calls. Unless noted, calls follow the shape of the dose curve; as a rule, active = well fitted curve in the direction sought with a large enough effect in the repeat runs; inconclusive = weak or mixed curves; inactive = no such curve, though single readings can be large; an effect the other way counts as inactive or inconclusive.

How the values were obtained:
[1] = qHTS assay to identify small molecule antagonists of the glucocorticoid receptor (GR) signaling pathway - cell viability counter screen (AID 720693); also: nearly all actives have a fitted effect of over 55% in size
[2] = qHTS assay for identifying genotoxic compounds that show differential cytotoxicity against isogenic chicken DT40 cell lines with known DNA damage response pathways - wild type cell line (AID 743012); also: nearly all actives have a fitted effect of over 60% in size; also: potency is read from the fitted curve at half-maximal effect
How it was run: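 Cytotoxicity in repair-proficient parental chicken DT40 cells serves as the comparator for Rad54/Ku70- and Rev3-deficient lines. Cells were exposed to compounds for 40 h at 37 C/5% CO2, and ATP-based luminescence (CellTiter-Glo) measured viability.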

[3] = qHTS assay for identifying genotoxic compounds that show differential cytotoxicity against isogenic chicken DT40 cell lines with known DNA damage response pathways - Rev3 mutant cell line (AID 743014); also: nearly all actives have a fitted effect of over 55% in size; also: potency is read from the fitted curve at half-maximal effect
[4] = qHTS assay for identifying genotoxic compounds that show differential cytotoxicity against isogenic chicken DT40 cell lines with known DNA damage response pathways - Rad54/Ku70 mutant cell line (AID 743015); also: nearly all actives have a fitted effect of over 60% in size; also: potency is read from the fitted curve at half-maximal effect
[5] = qHTS assay to identify small molecule antagonists of the androgen receptor (AR) signaling pathway - cell viability counter screen (AID 743033; also: nearly all actives have a fitted effect of over 45% in size)
[6] = qHTS assay to identify small molecule antagonists of the androgen receptor (AR) signaling pathway using the MDA cell line - cell viability counter screen (AID 743041; also: nearly all actives have a fitted effect of over 45% in size)
How it was run: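 Compound exposure lasted 16 h at 37C in MDA-kb2 AR-luc cells stimulated with R1881. Protease-based CellTiter-Fluor reagent was applied for the final 30 min and fluorescence measured.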

[7] = qHTS assay to identify small molecule antagonists of the thyroid receptor (TR) signaling pathway - cell viability counter screen (AID 743064); also: nearly all actives have a fitted effect of over 50% in size
How it was run: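 Fluorescence from CellTiter-Fluor, added after 23.5 h exposure at 37 °C, reported viability of GH3.TRE-Luc cells co-treated with compound and 1 nM T3. Measured in the same wells as the luciferase TR readout.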

[8] = qHTS assay to identify small molecule antagonists of the thyroid receptor (TR) signaling pathway (AID 743065); also: series mostly up to about 70 µM; nearly all actives have a fitted effect of over 55% in size
How it was run: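 GH3.TRE-Luc rat pituitary cells (two TREs driving luciferase) were dosed with compound, then stimulated with 1 nM T3 (final) for 23.5 h at 37 C. ONE-Glo luminescence was the read-out, with CellTiter-Fluor fluorescence as the cytotoxicity counter-screen.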

[9] = system: thyroid hormone receptor (rat, GH3 cells); test: qHTS assay to identify small molecule agonists of the thyroid receptor (TR) signaling pathway (AID 743066; calls by dose curve; also: potency is read from the fitted curve at half-maximal effect)
[10] = target: Estrogen receptor (Homo sapiens) (UniProt P03372); test: qHTS assay to identify small molecule antagonists of the estrogen receptor alpha (ER-alpha) signaling pathway (AID 743069; active = well fitted curve in the direction sought with a large enough effect in the signal ratio in the repeat runs, not every such curve was filed as active; the % refers to the signal ratio)
Estrogen receptor (Homo sapiens), sequence (P03372 whole entry, looked up): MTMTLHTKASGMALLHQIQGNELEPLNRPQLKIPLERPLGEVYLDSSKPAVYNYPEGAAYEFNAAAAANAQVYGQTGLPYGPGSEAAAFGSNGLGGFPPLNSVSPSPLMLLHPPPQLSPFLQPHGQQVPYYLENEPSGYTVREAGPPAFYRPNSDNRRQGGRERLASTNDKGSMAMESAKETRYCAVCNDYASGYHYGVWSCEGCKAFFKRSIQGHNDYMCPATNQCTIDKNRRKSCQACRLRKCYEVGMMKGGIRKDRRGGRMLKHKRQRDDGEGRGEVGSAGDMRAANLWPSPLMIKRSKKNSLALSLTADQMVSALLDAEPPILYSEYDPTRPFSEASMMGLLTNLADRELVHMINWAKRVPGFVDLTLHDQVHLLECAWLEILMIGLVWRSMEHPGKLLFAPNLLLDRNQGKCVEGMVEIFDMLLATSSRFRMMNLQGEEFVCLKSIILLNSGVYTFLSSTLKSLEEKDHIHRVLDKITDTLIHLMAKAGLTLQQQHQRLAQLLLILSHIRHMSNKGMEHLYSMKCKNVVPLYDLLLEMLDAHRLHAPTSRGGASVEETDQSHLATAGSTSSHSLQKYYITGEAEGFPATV
How it was run: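 In this cell-based reporter format, GripTite HEK293 cells harbouring ER-alpha-UAS-bla were grown overnight with 2% charcoal-stripped FBS, dosed with DMSO-dissolved compounds, then challenged with 17beta-estradiol. After 18 hr at 37C, beta-lactamase activity was detected by FRET fluorescence.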

[11] = qHTS assay to identify small molecule antagonists of the estrogen receptor alpha (ER-alpha) signaling pathway - cell viability counter screen (AID 743074; calls by dose curve; also: nearly all actives have a fitted effect of over 45% in size)
[12] = target: Estrogen receptor (Homo sapiens) (UniProt P03372); test: qHTS assay to identify small molecule agonists of the estrogen receptor alpha (ER-alpha) signaling pathway (AID 743075; calls by dose curve)
[13] = target: Estrogen receptor (Homo sapiens) (UniProt P03372); test: qHTS assay to identify small molecule agonists of the estrogen receptor alpha (ER-alpha) signaling pathway using the BG1 cell line (AID 743079); also: nearly all actives have a fitted effect of over 20% in size; also: potency is read from the fitted curve at half-maximal effect
[14] = qHTS assay to identify small molecule antagonists of the estrogen receptor alpha (ER-alpha) signaling pathway using the BG1 cell line (AID 743080; calls by dose curve;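 also: BG1 cells stimulated with 17beta-estradiol alongside compound; series mostly up to about 70 µM; nearly all actives have a fitted effect of over 25% in size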)
How it was run: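 BG1-Luc-4E2 cells (endogenous full-length ER-alpha, stable 4×ERE-luciferase) were starved 5 days in phenol-red-free medium with 10% charcoal-stripped FBS, plated 24 h, then given compound plus 17beta-estradiol for 21.5 h at 37 C; ONE-Glo luminescence read after 30 min.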

[15] = qHTS assay to identify small molecule antagonists of the estrogen receptor alpha (ER-alpha) signaling pathway using the BG1 cell line - cell viability counter screen (AID 743081);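 also: compound given together with 17beta-estradiol as the ER stimulus; series mostly up to about 70 µM; nearly all actives have a fitted effect of over 45% in size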
[16] = target: Aromatase (Homo sapiens) (UniProt P11511); test: qHTS assay to identify aromatase inhibitors (AID 743083); also: series mostly up to about 70 µM; nearly all actives have a fitted effect of over 55% in size
Aromatase (Homo sapiens), sequence (P11511 whole entry, looked up): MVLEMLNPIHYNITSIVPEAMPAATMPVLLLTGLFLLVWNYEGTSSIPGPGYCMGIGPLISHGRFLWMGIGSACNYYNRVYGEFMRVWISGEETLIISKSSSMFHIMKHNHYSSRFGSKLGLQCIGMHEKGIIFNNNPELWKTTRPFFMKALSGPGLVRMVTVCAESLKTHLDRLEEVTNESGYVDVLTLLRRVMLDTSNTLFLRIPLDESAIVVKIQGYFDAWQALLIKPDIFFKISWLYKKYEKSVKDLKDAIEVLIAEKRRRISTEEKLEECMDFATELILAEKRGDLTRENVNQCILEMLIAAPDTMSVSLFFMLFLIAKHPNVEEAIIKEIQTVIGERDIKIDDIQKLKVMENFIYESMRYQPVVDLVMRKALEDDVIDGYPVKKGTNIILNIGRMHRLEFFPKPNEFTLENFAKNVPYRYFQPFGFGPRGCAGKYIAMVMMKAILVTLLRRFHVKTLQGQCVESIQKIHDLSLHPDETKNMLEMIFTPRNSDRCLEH

[17] = target: Androgen receptor (Homo sapiens) (UniProt P10275); test: qHTS assay to identify small molecule antagonists of the androgen receptor (AR) signaling pathway (AID 743035; active = well fitted inhibition curve with a large enough effect in the signal ratio in the repeat runs, not every such curve was filed as active; the % refers to the signal ratio)
Androgen receptor (Homo sapiens), sequence (P10275 whole entry, looked up): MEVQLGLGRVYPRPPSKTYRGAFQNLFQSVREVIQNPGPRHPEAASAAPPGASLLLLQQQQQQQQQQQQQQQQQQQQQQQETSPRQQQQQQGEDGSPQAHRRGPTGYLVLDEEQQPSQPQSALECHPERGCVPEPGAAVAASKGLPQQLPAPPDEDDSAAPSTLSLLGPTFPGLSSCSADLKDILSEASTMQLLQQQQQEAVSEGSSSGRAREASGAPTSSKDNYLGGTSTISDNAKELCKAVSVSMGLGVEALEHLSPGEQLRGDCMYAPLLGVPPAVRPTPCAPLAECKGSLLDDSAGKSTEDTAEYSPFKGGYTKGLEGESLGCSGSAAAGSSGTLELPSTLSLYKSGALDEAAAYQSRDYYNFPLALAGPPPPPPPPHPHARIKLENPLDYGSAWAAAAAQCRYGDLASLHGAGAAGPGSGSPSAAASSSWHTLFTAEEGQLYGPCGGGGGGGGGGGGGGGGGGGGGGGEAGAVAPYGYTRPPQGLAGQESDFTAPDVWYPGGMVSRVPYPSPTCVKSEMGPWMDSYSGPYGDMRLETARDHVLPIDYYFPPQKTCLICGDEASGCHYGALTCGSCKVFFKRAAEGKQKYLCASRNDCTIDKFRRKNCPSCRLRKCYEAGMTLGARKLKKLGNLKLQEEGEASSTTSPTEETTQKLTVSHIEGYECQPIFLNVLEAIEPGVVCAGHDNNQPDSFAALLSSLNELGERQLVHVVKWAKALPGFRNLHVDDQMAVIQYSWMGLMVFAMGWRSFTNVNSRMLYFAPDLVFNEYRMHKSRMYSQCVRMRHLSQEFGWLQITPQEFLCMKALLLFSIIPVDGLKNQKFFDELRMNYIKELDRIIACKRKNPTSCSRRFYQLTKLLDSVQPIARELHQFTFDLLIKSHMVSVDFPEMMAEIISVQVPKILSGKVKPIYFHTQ
How it was run: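 Steps: seed AR-UAS-bla GripTite HEK293 cells, incubate 4 h at 37C; pin in test compound, then add agonist R1881; incubate 16 h at 37C; add LiveBLAzer B/G FRET substrate, 2 h at room temperature; read fluorescence.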

[18] = target: Androgen receptor (Homo sapiens) (UniProt P10275); test: qHTS assay to identify small molecule agonists of the androgen receptor (AR) signaling pathway (AID 743036; active = well fitted activation curve with a large enough effect in the signal ratio in the repeat runs, with a control signal flat, not every such curve was filed as active; the % refers to the signal ratio)
How it was run: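 Fluorescence from a beta-lactamase FRET substrate served as read-out in AR-UAS-bla GripTite HEK293 cells. Cells were treated with DMSO-dissolved compounds for 16 h at 37C, then with LiveBLAzer B/G substrate for 2 h at room temperature.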

[19] = target: Androgen receptor (Homo sapiens) (UniProt P10275); test: qHTS assay to identify small molecule agonists of the androgen receptor (AR) signaling pathway using the MDA cell line (AID 743040; also: nearly all actives have a fitted effect of over 20% in size)
How it was run: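 Testing was done with the MDA-kb2 AR-luc line, a human breast carcinoma stably transfected with MMTV-luciferase containing AR and GR response elements. Cells were exposed 16 h at 37C before ONE-Glo luminescence detection.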

[20] = target: Androgen receptor (Homo sapiens) (UniProt P10275); test: qHTS assay to identify small molecule antagonists of the androgen receptor (AR) signaling pathway using the MDA cell line (AID 743042; also: nearly all actives have a fitted effect of over 55% in size)
How it was run: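 MDA-kb2 breast carcinoma cells carrying MMTV-luciferase (AR/GR responsive) were co-treated with compounds and the agonist R1881 for 16 h at 37C. Inhibition read as ONE-Glo luminescence; CellTiter-Fluor fluorescence measured in parallel for cytotoxicity.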

Measured: Potency

O=C(O)COc1ccccc1
inactive: [1] | [2] | [3] | [4] | [5] | [6] | [7] | [8] | [9] | [10] | [11] | [12] | [13] | [14] | [15] | [16]

CC(C)c1cccc(C(C)C)c1O
inactive: [1] | [2] | [3] | [4] | [5] | [17] | [18] | [19] | [6] | [20] | [7] | [8] | [9] | [10] | [11] | [12] | [13] | [14] | [15] | [16]

Nc1ccc([As](=O)(O)O)cc1
inactive and 13.3 µM (active): [4]
inactive and 29.8 µM (active): [3]
inactive: [1] | [2] | [5] | [6] | [7] | [8] | [9] | [10] | [11] | [12] | [13] | [14] | [15] | [16]

CNC(=O)O/N=C(\SC)C(=O)N(C)C
active: [3] 61.1 µM | [4] 54.4 µM | [13] 66.7 µM
inactive: [1] | [2] | [5] | [17] | [18] | [19] | [6] | [20] | [7] | [8] | [9] | [10] | [11] | [12] | [14] | [15] | [16]

COC(C)(C)CCCC(C)C/C=C/C(C)=C/C(=O)OC(C)C (stereo not given)
29.8 µM (active) and inactive: [2]
inactive: [1] | [3] | [4] | [5] | [17] | [18] | [19] | [6] | [20] | [7] | [8] | [9] | [11] | [15] | [16]

CC(C)(C)C(=O)CCl
inactive: [1] | [2] | [3] | [4] | [5] | [17] | [18] | [19] | [6] | [20] | [7] | [10] | [11] | [12] | [13] | [14] | [15] | [16]

CN(C)C(=O)Cl
inactive: [1] | [2] | [3] | [4] | [5] | [6] | [7] | [8] | [9] | [10] | [11] | [12] | [13] | [14] | [15] | [16]

N#Cc1ccccn1
inactive: [1] | [2] | [3] | [4] | [5] | [6] | [7] | [8] | [9] | [10] | [11] | [12] | [13] | [14] | [15] | [16]

CC(C)CCCCCCOC(=O)c1ccccc1C(=O)OCCCCCCC(C)C
inactive: [1] | [2] | [3] | [4] | [5] | [18] | [19] | [6] | [20] | [7] | [8] | [9] | [10] | [11] | [12] | [13] | [14] | [15] | [16]

O=C(O)C1C(C(=O)O)C2(Cl)C(Cl)=C(Cl)C1(Cl)C2(Cl)Cl (stereo not given)
inactive: [1] | [2] | [3] | [4] | [5] | [6] | [7] | [8] | [9] | [10] | [11] | [12] | [13] | [14] | [15] | [16]

Cc1cc(O)ccc1Cl
inactive and 62.2 µM (active): [13]
inactive and 27.3 µM (active): [9]
inactive: [1] | [2] | [3] | [4] | [5] | [6] | [7] | [8] | [10] | [11] | [12] | [14] | [15] | [16]

N#CN=C(N)N
inactive: [1] | [2] | [3] | [4] | [5] | [6] | [7] | [8] | [9] | [10] | [11] | [12] | [13] | [14] | [15] | [16]

FC(F)(F)c1ccc(Cl)cc1
inactive: [1] | [2] | [3] | [4] | [5] | [6] | [7] | [8] | [9] | [10] | [11] | [12] | [13] | [14] | [15] | [16]

O=C(O)Cc1ccccc1
inactive: [1] | [2] | [3] | [4] | [5] | [6] | [7] | [8] | [9] | [10] | [11] | [12] | [13] | [14] | [15] | [16]

OCCCCO
inactive: [1] | [2] | [3] | [4] | [5] | [6] | [7] | [8] | [9] | [11] | [15] | [16]

Sc1ccccc1
inactive: [1] | [2] | [3] | [4] | [5] | [6] | [7] | [8] | [9] | [10] | [11] | [12] | [13] | [14] | [15] | [16]
